From PubChem BioAssay (NCI)
The panel holds about 83,000 compounds, 20% with a hit somewhere; the sample as a whole holds those more often.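 In brief: 96-well plates, 48 h treatment, single concentration, percent growth endpoint.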 Calls of active or inactive are those of the source. Rule for the calls: active = growth percent below 10; inactive = the rest.

Key:
Assay in all cases: NCI-60 one-dose screen, 48 h (100 = growth as untreated, 0 = no growth, -100 = all killed)
Details in all cases: 10 µM unless noted
NCI-H23 lung = system: NCI-H23 lung
NCI-H226 lung = system: NCI-H226 lung
NCI-H322M lung = system: NCI-H322M lung
HOP-62 NSCLC = system: HOP-62 NSCLC
NCI-H460 lung = system: NCI-H460 lung
HOP-92 NSCLC = system: HOP-92 NSCLC
NCI-H522 lung = system: NCI-H522 lung
A549/ATCC NSCLC = system: A549/ATCC NSCLC
786-0 renal = system: 786-0 renal
COLO 205 colon = system: COLO 205 colon

Measured: growth

N#CC1CCc2c(c(-c3ccc4nc(N)sc4c3)nc3ccc4[nH]ncc4c23)C1 (stereo not given)
inactive: NCI-H23 lung 36.9% | NCI-H226 lung 51.1% | NCI-H322M lung 70.5% | HOP-62 NSCLC 54.5% | NCI-H460 lung 12.4% | HOP-92 NSCLC 70.3% | NCI-H522 lung 40.2% | A549/ATCC NSCLC 46% | 786-0 renal 49.3% | COLO 205 colon 40.5%

CC1(C)CC(=O)c2c(nn(-c3ccc(Br)cc3)c2-c2cn(-c3ccccc3)nc2-c2cccnc2)C1
inactive: NCI-H23 lung 90.4% | NCI-H226 lung 98.4% | NCI-H322M lung 93% | HOP-62 NSCLC 81.3% | NCI-H460 lung 97.5% | HOP-92 NSCLC 87.2% | NCI-H522 lung 85.6% | A549/ATCC NSCLC 92.5% | 786-0 renal 100% | COLO 205 colon 105%

CN(C)CCCC1(c2ccc(F)cc2)OCc2cc(-c3cc4ccccc4s3)ccc21 (stereo not given)
active: HOP-62 NSCLC -65.8% | NCI-H460 lung -78.1% | NCI-H522 lung -9.87% | A549/ATCC NSCLC -67.1% | COLO 205 colon -65.6%
inactive: NCI-H23 lung 76.8% | NCI-H226 lung 67.9% | NCI-H322M lung 56.8% | HOP-92 NSCLC 26.8% | 786-0 renal 57.8%

Nc1nc(N)c2c(n1)NC(c1cccc(Nc3ccnc4cc(C(F)(F)F)ccc34)c1)CC(c1ccc(Br)cc1)=N2 (stereo not given)
inactive: NCI-H23 lung 66.3% | NCI-H226 lung 93.9% | NCI-H322M lung 96.1% | HOP-62 NSCLC 58.2% | NCI-H460 lung 29.9% | HOP-92 NSCLC 42.8% | NCI-H522 lung 48.8% | A549/ATCC NSCLC 45.9% | 786-0 renal 68.9% | COLO 205 colon 34%

O=C1Nc2ccccc2/C1=C/c1cccn1C(=O)c1ccc(Cl)s1
inactive: NCI-H23 lung 30.2% | NCI-H226 lung 61.7% | NCI-H322M lung 50.4% | HOP-62 NSCLC 52.3% | NCI-H460 lung 75.7% | HOP-92 NSCLC 70.2% | NCI-H522 lung 37.8% | A549/ATCC NSCLC 23.4% | 786-0 renal 85.3% | COLO 205 colon 68%

CCCCCN(CCCCC)CC(O)c1cc(C)c2ccc3cc(C(C)C)ccc3c2c1 (stereo not given)
inactive: NCI-H226 lung 78.9% | NCI-H322M lung 76.7% | HOP-62 NSCLC 20%
active: NCI-H23 lung -52.1% | NCI-H460 lung 6.03% | HOP-92 NSCLC -43.6% | NCI-H522 lung -62.4% | A549/ATCC NSCLC 3.86% | 786-0 renal -80.5% | COLO 205 colon -14.9%

O=C1/C(=C/c2ccccc2F)CN(C(=O)C(Cl)Cl)C/C1=C\c1ccccc1F
active: NCI-H23 lung -33.2% | NCI-H322M lung -18.5% | NCI-H460 lung -74.2% | HOP-92 NSCLC -27.9% | NCI-H522 lung -49.8% | A549/ATCC NSCLC -2.28% | 786-0 renal -71.9% | COLO 205 colon -57.6%
inactive: NCI-H226 lung 39.4% | HOP-62 NSCLC 13.8%

COc1cc(-c2nc3cc(Cl)c(Cl)cc3[nH]2)ccc1OCC(=O)N=Nc1c(O)[nH]c2ccc(Cl)cc12
inactive: NCI-H226 lung 30.4% | NCI-H322M lung 35.2% | A549/ATCC NSCLC 45.8%
active: NCI-H23 lung -3.62% | HOP-62 NSCLC -36.7% | NCI-H460 lung 5.88% | HOP-92 NSCLC -19.7% | NCI-H522 lung 4.94% | 786-0 renal 2.74% | COLO 205 colon -63.3%

C=C(C)[C@@H]1CC[C@]2(COC(C)=O)CC[C@]3(C)[C@H](CC[C@@H]4[C@@]5(C)CCCN(C(C)=O)C(C)(C)[C@@H]5CC[C@]43C)[C@@H]12
active: NCI-H460 lung 0.0182% | 786-0 renal 8.13% | COLO 205 colon -76.5%
inactive: NCI-H23 lung 89.2% | NCI-H226 lung 45.2% | NCI-H322M lung 61.3% | HOP-62 NSCLC 82.6% | HOP-92 NSCLC 69.3% | NCI-H522 lung 59.6% | A549/ATCC NSCLC 33.8%

O=C(N/N=C/c1cc(Cl)ccc1O)c1ccccc1Nc1ccnc(C(F)(F)F)c1
active: NCI-H226 lung -1.12% | NCI-H460 lung 4.73%
inactive: NCI-H23 lung 37.9% | NCI-H322M lung 19.9% | HOP-62 NSCLC 30.4% | HOP-92 NSCLC 14% | NCI-H522 lung 50.9% | A549/ATCC NSCLC 54.4% | 786-0 renal 27.2% | COLO 205 colon 14.1%

Nc1nc(N)c2c(n1)NC(c1cccc(Nc3ccnc4cc(C(F)(F)F)ccc34)c1)CC(c1ccccc1)=N2 (stereo not given)
inactive: NCI-H23 lung 67.1% | NCI-H226 lung 87.8% | NCI-H322M lung 91.8% | HOP-62 NSCLC 54.9% | NCI-H460 lung 22.6% | HOP-92 NSCLC 45% | NCI-H522 lung 28.8% | A549/ATCC NSCLC 41.4% | 786-0 renal 67.5% | COLO 205 colon 30.2%

COc1ccc(/C=C/c2ccc3ccccc3n2)c(OC)c1
inactive: NCI-H23 lung 74.3% | NCI-H226 lung 86.1% | NCI-H322M lung 75.4% | HOP-62 NSCLC 74.4% | NCI-H460 lung 75.5% | HOP-92 NSCLC 46.8% | NCI-H522 lung 72.5% | A549/ATCC NSCLC 79.6% | 786-0 renal 96.1% | COLO 205 colon 85.9%

CN1CCN(C(=S)SCCCCOc2cc(=O)oc3ccccc23)CC1
inactive: NCI-H23 lung 80.9% | NCI-H226 lung 67.1% | NCI-H322M lung 102% | HOP-62 NSCLC 79.6% | NCI-H460 lung 93.5% | HOP-92 NSCLC 67.5% | NCI-H522 lung 63.6% | A549/ATCC NSCLC 84.5% | 786-0 renal 96.9% | COLO 205 colon 86.4%

CCOC(=O)C(=CNc1cnc(Nc2ccc(N3CCOCC3)cc2)nc1Oc1ccc(OC)cc1)C(=O)OCC
active: NCI-H460 lung 2.03%
inactive: NCI-H23 lung 68.4% | NCI-H226 lung 70.3% | NCI-H322M lung 39.7% | HOP-62 NSCLC 23.5% | HOP-92 NSCLC 30.3% | NCI-H522 lung 76.3% | A549/ATCC NSCLC 22.2% | 786-0 renal 30.8% | COLO 205 colon 65.9%

Cc1nc2c(c(=O)[nH]1)C(c1ccccc1)c1ccc3ccccc3c1O2 (stereo not given)
inactive: NCI-H23 lung 50.4% | NCI-H226 lung 62.5% | NCI-H322M lung 59.1% | HOP-62 NSCLC 20.2% | NCI-H460 lung 20.5% | HOP-92 NSCLC 24.7% | A549/ATCC NSCLC 40.2% | 786-0 renal 25% | COLO 205 colon 72.9%
active: NCI-H522 lung -31.4%

C=C1C(=O)O[C@H]2[C@H]1CC/C(COC(=O)/C=C\C(=O)NCc1ccc(Cn3c(=O)sn(CCCCC)c3=O)cc1)=C\CC[C@@]1(C)O[C@@H]21
inactive: NCI-H23 lung 87.4% | NCI-H226 lung 104% | NCI-H322M lung 101% | HOP-62 NSCLC 104% | NCI-H460 lung 97.8% | HOP-92 NSCLC 89.7% | A549/ATCC NSCLC 97.5% | 786-0 renal 62.8% | COLO 205 colon 19.3%
active: NCI-H522 lung -7.84%

S=C(c1ccc2c(c1)OCO2)N1CCN(c2cccc(Cl)c2)CC1
inactive: NCI-H23 lung 35% | NCI-H226 lung 34.2% | NCI-H322M lung 57.3% | HOP-62 NSCLC 37.5% | HOP-92 NSCLC 63.9% | A549/ATCC NSCLC 35.9% | 786-0 renal 37.8% | COLO 205 colon 25.4%
active: NCI-H460 lung 6.73% | NCI-H522 lung 2.22%

Cn1cc(-c2ccc(-c3cn(C)c4ccc(Cl)cc34)[nH]2)c2cc(Cl)ccc21
active: NCI-H226 lung 6.47% | HOP-62 NSCLC 9.58% | NCI-H460 lung -60.2% | HOP-92 NSCLC -36% | NCI-H522 lung -33.8% | A549/ATCC NSCLC -48.3% | COLO 205 colon -91.5%
inactive: NCI-H23 lung 10.9% | NCI-H322M lung 41.4% | 786-0 renal 41%

FC(F)(F)c1ccc(Cn2cc(CSc3nc4ccccc4s3)nn2)cc1
inactive: NCI-H23 lung 97.6% | NCI-H226 lung 83.1% | NCI-H322M lung 94.4% | HOP-62 NSCLC 89% | NCI-H460 lung 102% | HOP-92 NSCLC 85.4% | NCI-H522 lung 88.2% | A549/ATCC NSCLC 90.1% | 786-0 renal 98.1% | COLO 205 colon 103%

O=C1c2ccccc2C(=O)c2c1cc1c(c2[N+](=O)[O-])OCO1
active: NCI-H23 lung 4.14% | HOP-62 NSCLC 3.82% | NCI-H460 lung 3.42% | HOP-92 NSCLC -3.71% | NCI-H522 lung -46.6% | 786-0 renal 2.64%
inactive: NCI-H226 lung 25.9% | NCI-H322M lung 46.9% | A549/ATCC NSCLC 49% | COLO 205 colon 48%

C#CCOc1cccc(-c2ncnc3cc(NC(=O)C=C)ccc23)c1
inactive: NCI-H23 lung 69% | NCI-H226 lung 69.9% | NCI-H322M lung 70.3% | HOP-62 NSCLC 36.4% | NCI-H460 lung 29.1% | HOP-92 NSCLC 14.9% | NCI-H522 lung 10.5% | A549/ATCC NSCLC 44.5% | 786-0 renal 29.9% | COLO 205 colon 24.4%

O=c1c2c3c(sc2n2c(-c4cc(-c5ccccc5)no4)nnc2n1Cc1ccccc1)CCCC3
inactive: NCI-H23 lung 86.4% | NCI-H226 lung 97.6% | NCI-H322M lung 97.1% | HOP-62 NSCLC 92.5% | NCI-H460 lung 86% | HOP-92 NSCLC 76.5% | NCI-H522 lung 55.2% | A549/ATCC NSCLC 49.9% | 786-0 renal 87.6% | COLO 205 colon 96.4%

Cc1ccnc(Nc2ccc([N+](=O)[O-])c(NCCN3CCOCC3)n2)c1
active: NCI-H460 lung 6.8% | COLO 205 colon -45.4%
inactive: NCI-H23 lung 42% | NCI-H226 lung 24.5% | NCI-H322M lung 50.2% | HOP-62 NSCLC 40.8% | HOP-92 NSCLC 138% | NCI-H522 lung 20.9% | A549/ATCC NSCLC 19.6% | 786-0 renal 24.8%

COc1cnc2c(c1)C(=O)c1c-2n(CCCCl)c(=O)c2ccncc12
inactive: NCI-H23 lung 58% | NCI-H226 lung 69.5% | NCI-H322M lung 78.4% | HOP-62 NSCLC 58.2% | NCI-H460 lung 18.6% | HOP-92 NSCLC 110% | NCI-H522 lung 26.7% | A549/ATCC NSCLC 69.3% | 786-0 renal 83.6% | COLO 205 colon 19.7%
